High-throughput results (PubChem BioAssay)
HIF-2a block: inhibitors of HIF-2a | inhibition, % at 18.8 µM | 786-0 RCC cells HIF-2a reporter, luciferase luminescence, overnight | 360,000 compounds, 0.72% hits | AID 624352;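 active = inhibition of the luminescence signal of 40% or more relative to plate controls, in a single-dose primary screen at 18.75 µM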
Shn3 inh set2: inhibitors of Schnurri-3 3'UTR reporter in osteoblasts. Clone20 osteoblast Shn3 3'UTR firefly luciferase, 24 h. 360,000 compounds, 0.52% hits. inhibition, % at 12.5 µM;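 active = mean inhibition of at least 75% with every replicate also reaching 75%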;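 note: 0% = median of neutral control wells and 100% = pilot-screen positive control compound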
CF NFkB inh: cystic fibrosis NF-kB activation inhibition; KKLEB NF-kB-GFP reporter, PAF-induced, GFP fluorescence overnight; inhibition, % at 5 µM; 360,000 compounds, 0.86% hits;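 active = at least 50% inhibition at 5 µM, scaled per plate between neutral and stimulator controls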;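 note: PAF is a Pseudomonas aeruginosa culture filtrate used as stimulus; plate controls were PAF-stimulated DMSO wells for no effect and unstimulated DMSO wells for full effect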
MITF TRPM1 inh: MITF TRPM1 promoter inhibition in SK-MEL-5 cells | SK-MEL-5 TRPM1 promoter luciferase, 24 h | inhibition, % at 12.5 µM | 330,000 compounds, 0.83% hits;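 active = mean inhibition across replicates of 60% or more, whatever share of single replicates reaches that level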
Peg3 prom inh: reduces Peg3 promoter-driven luciferase expression in HeLa | HeLa PEG-Prom luciferase reporter, luminescence, overnight | inhibition, % at 20 µM | 360,000 compounds, 1.7% hits;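 active = inhibition of at least 50% at 20 µM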
KKLEB tox: CF airway cell cytotoxicity counter-screen; KKLEB CF airway cells viability, ATPlite luminescence, overnight; active compounds read low; cells stimulated with P. aeruginosa culture filtrate; activity change (cytotoxicity), % at 5 µM; 360,000 compounds, 0.36% hits; AID 602141;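 active = corrected activity change at or below -50% at 5 µM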
Numbers without * were called inactive. Only some compounds are listed: those with a hit (about 2.7% of all), similar ones and a draw of the others.

Cc1ccccc1NNC(=O)C(=O)NNc1ccccc1C was read as HIF-2a block 8.9, Shn3 inh set2 17.9, CF NFkB inh -22.7, MITF TRPM1 inh 9.1, Peg3 prom inh 6.6 and KKLEB tox 15.8.
For Cc1sc2nc(C(C)C)nc(SCC(=O)N3c4ccccc4CC3C)c2c1C (stereo unspecified) the results were HIF-2a block 19.8, Shn3 inh set2 4.9, CF NFkB inh 7.6, MITF TRPM1 inh -1.7, Peg3 prom inh 10.7 and KKLEB tox -19.5.
For CC(=O)c1sc2c(c1OC(=O)c1ccc(Cl)cc1)c(=O)n(-c1ccccc1)c(=S)n2-c1ccccc1 the results were HIF-2a block -10.0, Shn3 inh set2 10.8, CF NFkB inh 23.7, MITF TRPM1 inh 41.9, Peg3 prom inh 39.1 and KKLEB tox 14.9.
`CCOc1ccc(/C=C/C(O)=C2/C(=O)N(C)C3(C)CC2c2ccccc2O3)cc1OC` (stereo unspecified) gave HIF-2a block 61.7*, Shn3 inh set2 -31.3, CF NFkB inh 46.6, MITF TRPM1 inh 35.1, Peg3 prom inh 39.6 and KKLEB tox -14.0.
Screening CCOC(=O)c1c(OCC)[nH]c2c1cc(O)c1ccccc12 returned HIF-2a block -19.4, Shn3 inh set2 -20.4, CF NFkB inh 85.3*, MITF TRPM1 inh 12.4, Peg3 prom inh -15.6 and KKLEB tox -22.2.
Screening Cc1cccc(NC(=O)C2CCN(S(=O)(=O)c3cccc4nsnc34)CC2)n1 returned HIF-2a block 15.8, Shn3 inh set2 -2.4, CF NFkB inh -7.2, MITF TRPM1 inh 3.8, Peg3 prom inh 14.8 and KKLEB tox -1.4.
`O=C(NCCc1ccc(F)cc1)C1CCC(=O)N(CC2CCCCC2)C1` (stereo unspecified) gave HIF-2a block -16.0, Shn3 inh set2 15.9, CF NFkB inh -41.2, Peg3 prom inh 10.4 and KKLEB tox -0.4.
CCC(=O)N1CCCC(C)(C(=O)Nc2ccc3oc(CC)nc3c2)C1 (stereo unspecified) was read as HIF-2a block 5.4, Shn3 inh set2 -21.6, CF NFkB inh 8.2, Peg3 prom inh -21.1 and KKLEB tox 17.6.
`CN(c1ccccc1)c1ccc(/C=C(/CCC(=O)O)c2nc3ccccc3s2)cc1[N+](=O)[O-]` gave HIF-2a block 12.6, Shn3 inh set2 1.0, CF NFkB inh 35.4, MITF TRPM1 inh 10.8, Peg3 prom inh 57.0* and KKLEB tox -16.6.
For Cn1c(=O)c2[nH]c(C=Cc3ccc4c(c3)OCO4)nc2n(C)c1=O the results were HIF-2a block 5.3, Shn3 inh set2 7.2, CF NFkB inh -2.6, MITF TRPM1 inh -1.1, Peg3 prom inh -10.8 and KKLEB tox -8.9.
CCOc1cccc2sc(N(CCCN(C)C)C(=O)Cc3ccccc3)nc12 was read as HIF-2a block 13.2, Shn3 inh set2 -14.4, CF NFkB inh -2.5, MITF TRPM1 inh 13.2, Peg3 prom inh -31.9 and KKLEB tox 6.3.
O=C(Nc1nc(-c2ccccn2)cs1)C1COc2ccccc2O1 (stereo unspecified) was read as HIF-2a block -36.6, Shn3 inh set2 90.1*, CF NFkB inh 19.4, MITF TRPM1 inh 17.3, Peg3 prom inh 46.4 and KKLEB tox -12.9.
Screening Cc1ccc(OCC(=O)c2cc(C)n(C)c2C)c([N+](=O)[O-])n1 returned HIF-2a block -45.6, Shn3 inh set2 -2.9, CF NFkB inh 6.1, MITF TRPM1 inh -6.2, Peg3 prom inh -47.6 and KKLEB tox -1.2.
`O=C(COC(=O)/C=C/c1ccc(Cl)c(Cl)c1)NC1CCCC1` gave HIF-2a block 6.0, Shn3 inh set2 7.2, CF NFkB inh -35.3, MITF TRPM1 inh -1.2, Peg3 prom inh 13.5 and KKLEB tox -5.1.
COc1ccccc1/C=C/CN1CCC(n2nccc2NC(=O)CCc2ccccc2)CC1 was read as HIF-2a block 7.3, Shn3 inh set2 86.3*, CF NFkB inh -8.1, MITF TRPM1 inh 2.4, Peg3 prom inh 15.5 and KKLEB tox -3.8.
COc1ccc(-c2sc3ccccc3c2C#CCCO)cc1 was read as HIF-2a block 2.1, Shn3 inh set2 -43.6, CF NFkB inh 24.2, MITF TRPM1 inh 2.2, Peg3 prom inh 6.8 and KKLEB tox -16.1.
CCOC(=O)c1cnc(SCC(=O)Nc2cc(OC)cc(OC)c2)nc1N was read as HIF-2a block 20.6, Shn3 inh set2 78.3, CF NFkB inh 12.1, MITF TRPM1 inh 12.3, Peg3 prom inh 37.2 and KKLEB tox -15.2.
Screening NCc1ccc(S(N)(=O)=O)cc1 returned HIF-2a block 1.6, Shn3 inh set2 -1.5, CF NFkB inh 4.4, MITF TRPM1 inh 5.7, Peg3 prom inh 8.4 and KKLEB tox -50.8*.
Cc1ccc(C(=O)N/C(=C/c2ccc(-c3ccc([N+](=O)[O-])cc3)o2)C(=O)NCCCN(C)C)cc1 was read as HIF-2a block -8.3, Shn3 inh set2 -11.4, CF NFkB inh -0.8, MITF TRPM1 inh 14.8, Peg3 prom inh 109.2* and KKLEB tox -10.5.
For O=C(c1ccc(NS(=O)(=O)/C=C/c2ccccc2)cc1)N1CCCCC1 the results were HIF-2a block 20.8, Shn3 inh set2 2.1, CF NFkB inh 56.0*, MITF TRPM1 inh 12.4, Peg3 prom inh 13.4 and KKLEB tox -69.3*.
`CN(C)c1ccc(-c2csc(C(C)(O)c3cccc(F)c3)n2)cc1` (stereo unspecified) gave HIF-2a block -215.5, Shn3 inh set2 2.6, CF NFkB inh -8.6, Peg3 prom inh -198.3 and KKLEB tox -24.7.
Screening Cc1cc(C)c(S(=O)(=O)N2CCCCC2)cc1N(C)S(=O)(=O)c1ccc(Cl)cc1 returned HIF-2a block 22.4, Shn3 inh set2 -1.6, CF NFkB inh 6.8, MITF TRPM1 inh -12.2, Peg3 prom inh 98.2* and KKLEB tox -5.2.
`O=C(Nc1ccc(Cl)cc1)c1ccc2sc([C@@H]3O[C@H](CO)[C@@H](O)[C@H]3O)nc2c1` gave HIF-2a block -220.8, Shn3 inh set2 -61.2, CF NFkB inh -19.4, Peg3 prom inh -253.7 and KKLEB tox -3.5.
`O=C(c1c[nH]c2ccccc12)C(O)C(c1ccccc1)N1CCOCC1` (stereo unspecified) gave HIF-2a block 2.8, Shn3 inh set2 -2.9, CF NFkB inh 10.8, MITF TRPM1 inh -6.3, Peg3 prom inh 0.1 and KKLEB tox -9.3.
`CN(C)CCCN(C(=O)c1ccc2c(c1)CCCC2)c1nc2ccc(Cl)cc2s1` gave HIF-2a block -4.2, Shn3 inh set2 19.5, CF NFkB inh 11.0, MITF TRPM1 inh -17.0, Peg3 prom inh 107.7* and KKLEB tox -23.8.
`CCOC(=O)CC1CCCCN1C(=O)c1cc(COc2cccc3cnccc23)on1` (stereo unspecified) gave HIF-2a block 27.6, Shn3 inh set2 89.3*, CF NFkB inh 28.8, MITF TRPM1 inh 27.6, Peg3 prom inh 11.3 and KKLEB tox -2.6.
